PubChem BioAssay (Tox21)
Records with an inconclusive call do not appear. Unmarked numbers belong to inactive results. Active and inactive are the calls of the source. Calls follow the shape of the full dose curve.

assay: qHTS assay to identify small molecule agonists of the progesterone receptor (PR) signaling pathway - cell viability counter screen (AID 1346799); conditions: PR-UAS-bla HEK293T viability, CellTiter-Glo luminescence, 16 h; series mostly up to 92.4 µM; activity change, negative = cytotoxicity: at the top concentration; also: nearly all actives have a fitted effect of over 45% in size
Source text: National Center for Advancing Translational Sciences [NCATS]
NIH Chemical Genomics Center [NCGC]
U.S. Environmental Protection Agency [EPA]
National Institutes of Environmental Health Sciences [NIEHS]
National Toxicology Program [NTP]
U.S. Food and Drug Administration [FDA]
Progesterone receptor (PR), a nuclear hormone receptor, plays an important role in development, metabolic homeostasis and reproduction. It is activated by the steroid hormone progesterone. Endocrine disrupting chemicals (EDCs) and their interactions with steroid hormone receptors like PR causes disruption of normal endocrine function. To identify the compounds that stimulate PR signaling, a PR-UAS-bla GripTite cell line i.e. PR-UAS-bla HEK293T (Invitrogen, Carlsbad, CA, USA) containing a beta-lactamase reporter gene under the control of an UAS response element was used to screen Tox21 10K compound library. The cytotoxicity of the Tox21 compound library against the PR-bla cell line was tested in parallel by measuring the cell viability using CellTiter-Glo assay in the same wells.
Tox21 Assay Protocol Summary:
PR-UAS-bla HEK293T cells were dispensed at 3,000 cells/5 uL of assay medium containing 2% charcoal stripped FBS per well into black wall/clear-bottom 1536-well plates using a Multidrop Combi (ThermoFisher Scientific, Waltham, MA) dispenser. After the assay plates were incubated at a 37C and 5% CO2 for 6 hr, 23 nL of compounds dissolved in DMSO, positive controls or DMSO only was transferred to the assay plate by a Pintool station (Kalypsys, San Diego, CA). The plates were incubated at 37C and 5% CO2 for 16 hr. Then 1 uL of LiveBLAzer B/G FRET substrate was added using a Flying Reagent Dispenser (FRD, Aurora Discovery, San Diego, CA), the plates were incubated at room temperature for 2 hours, and fluorescence intensity was measured by an Envision plate reader (PerkinElmer, Shelton, CT). For cell viability readout that measures cytotoxicity, 4 uL/well of CellTiter-Glo reagent was added into the assay plates using a FRD. After 30 min incubation at room temperature, the luminescence intensity in the plates was measured using a ViewLux (PerkinElmer) plate reader.
% is scaled to controls: 0 for no effect and ±100 for the full control effect; potency is read from the fitted curve at half-maximal effect.

Compound | activity change, negative = cytotoxicity | Potency
O=C=NCc1cccc(CN=C=O)c1 | -1.39% [at 19 µM] | 
CC(C)N=C(N)/N=C(\N)Nc1ccc(Cl)cc1 | 0.599% [at 42.5 µM] | 
CCN(CC)c1cccc(C)c1 | -2.63% | 
CC(=O)Nc1ccc(O)cc1 |  | inactive
C1CC(COCC2CO2)CCC1COCC1CO1 (stereo not given) | 11.6% | 
Cc1cccc(C)n1 | -2.09% | 
CO[C@H]1C=CO[C@@]2(C)Oc3c(C)c(O)c4c(O)c(cc(O)c4c3C2=O)NC(=O)/C(C)=C\C=C/[C@H](C)[C@H](O)[C@@H](C)[C@@H](O)[C@@H](C)[C@H](OC(C)=O)[C@@H]1C | 9.81% | 
CCc1cccc(CC)c1N(COC)C(=O)CS(=O)(=O)O | -2.42% | 
ClC/C=C\CCl | 6.1% | 
C(=C/c1ccccc1)/c1ccccc1 | 1.14% | 
CC(C)=CCCC(C)CCOC(=O)C(C)C (stereo not given) | -5.27% | 
CCCCCCCC(C)=O | -4.18% | 
COc1cccc(CCc2ccccc2OCC(CN(C)C)OC(=O)CCC(=O)O)c1 (stereo not given) |  | 2.98 µM (active)
Cc1ccc(CCn2c3c(c4cc(Cl)ccc42)CN(C)CC3)cn1 |  | 21.1 µM (active)
CCN1CCN(c2cc(-c3ccc(F)cc3)c3c(n2)CCCCCC3)CC1 | 2.26% [at 19 µM] | 
Cc1cc(C)c(C=O)c(C)c1 | -23.9% | 
CC1CCCCN1CCCOC(=O)c1ccc(OC2CCCCC2)cc1 (stereo not given) | 16.3% [at 42.5 µM] | 
c1ccc(Nc2cccc3ccccc23)cc1 |  | inactive
CNCC[C@H](Oc1cccc2ccccc12)c1cccs1 |  | 21.1 µM (active)
C[Si](C)O[Si](C)C | -1.28% | 

Compound | activity change, negative = cytotoxicity | Potency
O=S(=O)(O)CCCN1CCOCC1 | 9.2% | 
CC1(C)COCN1 | -8.26% | 
CCCSS/C(CCO)=C(\C)N(C=O)Cc1cnc(C)nc1N | -2.72% [at 42.5 µM] | 
C#CC(O)CCC (stereo not given) | -5.82% | 
CC1=CCC(=O)O1 | 6.34% | 
O=C1OC(OC(=O)c2cccnc2Nc2cccc(C(F)(F)F)c2)c2ccccc21 (stereo not given) | -2.88% [at 42.5 µM] | 
CCCC(C)CCC(C)=O (stereo not given) | -11% | 
CC1(C)C(=O)N(Br)C(=O)N1Br | 0.885% | 
O=C(O)c1cccc(Cl)n1 | -22.8% | 
COCC(=O)O[C@]1(CCN(C)CCCc2nc3ccccc3[nH]2)CCc2cc(F)ccc2[C@@H]1C(C)C |  | 21.1 µM (active)
CC(O)C#CC(C)O (stereo not given) | -3.17% | 
CCCCN(C)C | -1.82% | 
CC(C)(c1cc(Br)c(OCCO)c(Br)c1)c1cc(Br)c(OCCO)c(Br)c1 |  | 33.6 µM (active)
CCCCCCCCCCCCCCCCCO | -18.8% [at 19 µM] | 
COC(=O)C1=C(C)NC(C)=C(C(=O)OCCCN2CCC(c3ccccc3)(c3ccccc3)CC2)C1c1cccc([N+](=O)[O-])c1 (stereo not given) |  | 13.3 µM (active)
NCCCCCCNCCCCCCN | -14.2% | 
CCOC(OCC)C(=O)c1ccccc1 | -5.33% | 
COc1cccc(O)c1 | 20.9% | 
CN(C)CCN1CCOCC1 | 1.39% | 
CCCCCCCC/C=C\CCCCCCCC(=O)OCCOC(=O)CCCCCCC/C=C\CCCCCCCC | -15.1% | 
